Assay results reported in PubChem BioAssay AID1446 (The Scripps Research Institute Molecular Screening Center, 2008).
Out of some 220,000 compounds screened, about 2,400 (1.1%) were called active. The sample as a whole holds a higher share of actives than the screen did. Values without a mark were called inactive.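 How the source made its calls: active means inhibition above the campaign mean plus 3 SD over all tested compounds (cut at about 24% in these data); inactive means the rest.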

assay: reduced viability of JAK2V617F-dependent Ba/F3 cells, primary screen, JAK2V617F inhibitor project, cell-based, Ba/F3 EpoR-JAK2V617F, luminescence (AID 1446); details: ATP luminescence, at 5.6 µM, stronger effect = higher value;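 further: cytokine-independent growth of Ba/F3 cells driven by EpoR plus mutant JAK2; 0% = DMSO-treated cells and 100% = JAK inhibitor I control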

SMILES	inhibition
CC(=O)c1nnn(-c2ccc(Cl)cc2C#N)c1C	0.95%
Cc1ccc(-c2cc(C(F)(F)F)n3ncc(C(=O)N4CCCCC4c4cccnc4)c3n2)cc1 (stereo not given)	-1.34%
Cc1ccc(S(=O)(=O)NCCC(c2ccccc2)c2ccccc2)cc1C(=O)O	0.73%
CC(NC(=O)c1cccc2ccccc12)c1ccc2c(c1)CCCC2 (stereo not given)	64.5% (active)
Nc1nnc(SCC(=O)OCc2ccc(Cl)c(Cl)c2)s1	1.09%
CC(=O)NCCc1nc2cc(NC(=O)c3ccccc3)ccc2n1C	3.36%
COc1ccc(N2CCN(C(=O)CCSCc3ccccc3F)CC2)cc1	-2.23%
COc1ccc(C(=O)CN(C(=O)c2ccc(Cl)cc2)N2C(=O)c3ccccc3C2=O)cc1	0%
COc1cc2c(cc1O)[C@H](Cc1ccc(Oc3cc(C[C@@H]4NCCc5cc(OC)c(O)cc54)ccc3O)cc1)NCC2	1.92%
CC(C)[C@@H]1NC(=O)c2cc([N+](=O)[O-])cc(I)c2NCCC[C@@H](C(=O)NC(CC(=O)O)C(N)=O)NC(=O)[C@H](CO)NC1=O (stereo not given in full)	1.14%
COc1ccc(C(=O)CSc2nnc(NC(=O)C3CC(=O)N(c4cccc(OC)c4)C3)s2)cc1 (stereo not given)	0.22%
O=C(Nc1ccccc1)Nc1ccc(C(F)(F)F)cn1	2.61%
COc1ccccc1NC1=NC2(CCCC2)N=C(N)N1	1.28%
COc1ccc(N=Nc2ccc(O)c(P(=O)(c3ccccc3)c3ccccc3)c2)cc1	-0.59%
COc1ccc(Cl)cc1C(=O)NCC#N	-0.27%
Cc1cc(C)nc(NS(=O)(=O)c2ccc(N/C=C\C(=O)c3cccs3)cc2)n1	2.57%
CC(C)c1ccc(Nc2nnc(SCC(=O)c3nnc(-c4ccccc4)o3)s2)cc1	0.01%
Cc1coc(C)c1C(=O)CC1(O)C(=O)N(C)c2ccc(Cl)cc21 (stereo not given)	2.68%
COc1ccc(NS(=O)(=O)c2ccc(Oc3c(C#N)cccc3C#N)cc2)cc1	40.8% (active)
CCOC(=O)C1=C(N)N2C(=O)C(C)SC2=C(C(=O)OCC)C1c1cc(OC)c(OC)c(OC)c1 (stereo not given)	80.7% (active)
CCOC(=O)N1CCN(C(=O)C2CCN(Cc3ccc(OC)cc3OC)CC2)CC1	-0.59%
Oc1ccc(N=Nc2nccs2)c(O)c1	8.36%
Cc1onc(NC(=O)c2ccc([N+](=O)[O-])o2)c1Br	2.15%
CC(=O)NC(Cc1ccc(F)c(F)c1)C(=O)NC1CCN(c2nnnn2-c2ccccc2)CC1 (stereo not given)	1.68%
COc1ccc(NC(=O)/C(Cl)=C(/Cl)S(=O)Cc2ccc(C)cc2)cn1 (stereo not given)	100% (active)
Cc1onc(-c2ccc(Cl)cc2)c1-c1ccnn1S(=O)(=O)c1ccc(Cl)cc1	-1.9%
CCOC(=O)c1cnc(Nc2nc3ccccc3o2)nc1CSC(=S)N1CCCCC1	-2.9%
CCc1cccc(NC(=O)CCNS(=O)(=O)c2cccc3nonc23)c1	-3.57%

SMILES	inhibition
Cc1nnc(N/N=C/c2ccccn2)[nH]c1=O	-4.34%
CCOc1cccc(-n2nnnc2-c2ccc(OC)cc2)c1	62.5% (active)
Nn1c(SCc2ccccc2)nnc1C1CCCCC1	-0.47%
CSc1ccc(CN2C(=O)NC3(CCCCCC3)C2=O)cc1	-4.13%
O=[N+]([O-])c1cccc(Nc2c3ccccc3nc3ccccc23)c1	-2.83%
C=CC[n+]1c(-c2ccc(C)cc2)csc1NNC(=O)Nc1ccccc1	37.6% (active)
O=C1/C(=C\c2ccsc2)NC(=S)N1c1ccccc1	-2.32%
Cn1cnc(C(F)(F)F)c1-c1ccc([N+](=O)[O-])cc1	-0.95%
Cc1cc2oc(C(=O)Nc3c(C)n(C)n(-c4ccccc4)c3=O)c(C)c2cc1Cl	-1.25%
CCOc1ccc(-n2c(O)c(/C=N/Nc3nnc(C)c(=O)[nH]3)c3ccccc3c2=O)cc1	-1.02%
CC(=O)c1sc(NC(=O)c2cccc3ccccc23)nc1C	-0.63%
COc1ccc(Cn2c(-c3ccc(Cl)cc3)c[n+]3ccccc23)cc1	88.9% (active)
COC(=O)N/N=C/c1cn(CCCOc2ccc(C)cc2)c2ccccc12	-1.96%
COc1ccccc1-c1nc(C#N)c(N2CCC(C(N)=O)CC2)o1	-2.39%
O=C(N/N=C\c1cc(Br)c(Br)o1)C1COc2ccccc2O1 (stereo not given)	-4.95%
COc1ccccc1N=Cc1c(O)c2ccccc2oc1=O	5.52%
COc1ccc(NS(=O)(=O)c2ccc(N3CCOCC3)c(NC(=O)c3ccccc3Br)c2)cc1	2.5%
CCCN(CCC)S(=O)(=O)c1ccc(C(=O)NNC(=O)c2cc(OC)c(OC)c(OC)c2)cc1	-3.01%
Cc1ccc(NC(=O)Nc2ccccc2)c(Br)c1	1.27%
Cn1c(-c2ccccc2)c[n+]2c1CCCCC2	-3.91%
CCC1CCCCN1CCCNC(=O)C1CCC(Cn2c(=O)[nH]c3ccccc3c2=O)CC1 (stereo not given)	2.93%
COc1ccc(-c2cc(C(=O)NCc3ccco3)no2)cc1OC	-1.88%
CN1/C(=C\C(=O)c2cccnc2Cl)C(C)(C)c2ccccc21	2.48%
Cc1c(/C=N\NC(=O)c2cc3ccccc3o2)c2ccccc2n1C	34.8% (active)
Oc1ccc2ccccc2c1N=Nc1nccs1	98.2% (active)
CCC1CCCCN1CCCNC(=O)c1cc2c(Cl)nc3ccccc3c2s1 (stereo not given)	58.8% (active)
COc1ccc(F)cc1S(=O)(=O)Nc1ccc2c(c1)OCO2	0.08%
